mHTT CaM bind: inhibitors of human mutant huntingtin-calmodulin interaction; AlphaScreen His-mHTT/GST-CaM binding, luminescence; inhibition, % at 15 µM; 3.6% of 190,000 active; AID 1671202;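 also: 0% = both proteins with DMSO and 100% = one protein alone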
Pf apPOL inh: Pf-apPOL DNA polymerase inhibition; Recombinant Pf-apPOL, molecular beacon fluorescence, 1.5 h; inhibition, % at 10 µM; 0.25% of 210,000 active; AID 1794808
The depositor's hits bear a star; / = not tested or not shown. Rows were chosen to be rich in hits. Some 3.6% of all compounds tested hit in one or more screens of this group. Rule as the data show it: active = inhibition above about 50%; inactive = the rest.

SMILES	mHTT CaM bind	Pf apPOL inh
COCCNC(=O)c1c[nH]c2ccc(S(=O)(=O)N(C)c3ccc(Cl)cc3)cc2c1=O	50.0*	-9.6
O=C(/C=C/c1ccco1)Nc1c2c(nn1-c1ccc(F)cc1)CSC2	98.0*	0.6
CC(C)CC(=O)N1CCc2c(c(COCc3ccc(Cl)cc3)nn2C)C1	62.6*	-6.1
Cc1c(C(=O)N2CCN(c3ccc(F)cc3)CC2)sc2nc(-c3ccccc3)cn12	0.0	-2.1
O=c1oc2ccc(Cl)cc2n1CNc1ccccc1F	3.0	63.1*
Cc1cc(C(=O)NCC(O)c2ccc(C)o2)no1 (stereo not drawn)	-17.6	0.9
O=C(CN1C(=O)C2C3C=CC(C3)C2C1=O)Nc1ccc(F)c(F)c1 (stereo not drawn)	-2.0	-0.9
O=C(Cc1cccs1)N1CCCC(c2ccnc(Nc3ccc(F)cc3)n2)C1 (stereo not drawn)	53.4*	-1.5
COc1ccccc1NS(=O)(=O)c1ccc2[nH]c(=O)sc2c1	-2.0	-0.5
CCOC(=O)c1sc(NC(=O)c2ccno2)nc1C	-7.4	-1.6
CC(C)NC(=O)c1nc2ccccc2n(C)c1=O	-3.3	-5.7
CCOc1ccc(-c2csc(NC(=O)c3cncc(Br)c3)n2)cc1	1.0	-6.1
O=C1CC(c2ccccc2)CC2=C1C(c1cccc(F)c1)Nc1ccccc1N2 (stereo not drawn)	9.0	-5.2
Cc1cccc(N2CCN(C(=O)CC(C)(C)C)C(C)C2=O)c1 (stereo not drawn)	0.1	-3.3
COc1ccccc1C(=O)Nc1cc(C(C)C)ccc1O	-5.1	-0.7
Cc1ccc(NS(=O)(=O)c2ccc3[nH]c4c(c3c2)CCCCC4)nc1	60.4*	-3.8
COc1cccc(CCC(=O)N(C)CC23CCCC2N(C)C(=O)CC3)c1 (stereo not drawn)	-6.6	-3.0
COCCCNC(=O)c1cc2c(=O)n3cccc(C)c3nc2n(C2CCCCC2)c1=N	-3.0	-5.2
Cc1ccc(-c2csc(/C(C#N)=C/c3ccc(O)cc3)n2)cc1	32.1	-4.6
Cc1ccc(-c2nnc(N3CCC(C(=O)NCCN4CCCCC4C)CC3)o2)cc1 (stereo not drawn)	-4.7	-3.4
O=C1C=CC(=NOS(=O)(=O)c2ccc(Cl)cc2)C=C1	35.0	6.4
CCCC1CCC2(CCCN2CCOC(=O)Nc2ccccc2)CC1 (stereo not drawn)	2.9	-2.1
COc1ccc(Br)cc1C1Nc2ccc3ncccc3c2C2=C1C(=O)CC(C)(C)C2 (stereo not drawn)	53.0*	6.0
CC1=CC(=O)C(Br)=CC1=NS(=O)(=O)c1ccc(C)cc1	64.0*	-8.7
C=C1CCN([C@@H](CC(C)C)C(=O)NCc2ccc(Cl)c(Cl)c2)S(=O)(=O)c2ccccc21	99.0*	-1.0
SMILES	mHTT CaM bind	Pf apPOL inh
COCc1cc(=O)n2[nH]c(C)c(-c3ccc(OC)cc3)c2n1	0.2	-0.3
CCN1CCN(Cc2c(O)ccc3c2OC(=Cc2ccc(OC)cc2OC)C3=O)CC1	19.1	-3.4
COc1cc(O)c(CN(C)C)c2oc(-c3ccccc3)cc(=O)c12	1.4	-2.9
Cc1cc(C)nc(Nc2nc3ccccc3[nH]2)n1	0.0	-0.9
COc1ccc(OC)c(/C=c2\sc3nc(=O)c(C)nn3c2=O)c1	3.0	8.3
COc1cc(/C=C(\C#N)c2ccc([N+](=O)[O-])cc2)ccc1O	38.2	-1.8
COc1cccc(CNC(=O)CCC2CCCN(c3cc(NC4CC4)ncn3)C2)c1 (stereo not drawn)	14.8	-2.7
Cc1ccc(C(=O)N2CCC(CC(=O)NCCCN3CCN(C)CC3)CC2)cc1	2.7	0.8
CC(=O)N1CCC(n2c(C)nc(C(=O)Nc3ccccc3)c2C)CC1	-0.4	0.9
CCn1cc(C2=CCN(C(=O)Nc3ccsc3C(=O)OC)CC2)c2cccnc21	6.2	-1.0
O=C(CC1Nc2cccc3cccc(c23)NC1=O)Nc1cccc(C(F)(F)F)c1 (stereo not drawn)	50.7*	0.6
NNc1nc(Nc2ccccc2)nc(N2CCCC2)n1	81.0*	-5.7
Cc1ccc(CSc2nc3[nH]ncc3c(=O)n2-c2ccc(C)cc2)cc1	14.0	81.0*
CN(C)c1ccc(CNC(=O)CCC(=O)N2CCCn3nc(-c4cccn4C)cc32)cc1	73.8*	-0.7
CN(C)S(=O)(=O)Nc1ccc(Cl)c(Cl)c1	-3.2	/
CC(C)(C)NC(=O)C1CCN(c2ccc(Cl)cc2Cl)C1=O (stereo not drawn)	-3.9	-3.5
COc1ccc(-c2cc(C(=O)N3CCCC3c3cc(C(C)C)on3)no2)cc1OC (stereo not drawn)	-4.0	1.0
COc1ccccc1N1CCN(CC(O)COc2ccc(Cl)cc2C)CC1 (stereo not drawn)	74.7*	21.0
CCn1c(N2CCC(C(=O)Nc3ccc(OC)c(OC)c3)CC2)cc(=O)n(C)c1=O	61.8*	-1.3
